The source of these data is PubChem BioAssay AID2685 (National Center for Advancing Translational Sciences (NCATS), 2010).

The campaign covered roughly 320,000 compounds. About 2,100 (0.66%) were called active. Not shown: some 53% with an inconclusive outcome. Calls come from the whole dose curve; as a rule, active = well fitted inhibition curve with a large enough effect in the signal ratio, with a control signal flat (not every such curve was filed as active); inconclusive = small, poorly fitted or top-dose-only effect, or effect the other way, or a change in a side signal; inactive = flat fitted curve, though single readings scatter; the % refers to the signal ratio. The full list was thinned out, with actives kept by preference.
Potency is the fitted concentration of half-maximal effect.

The nature of the experiment: qHTS Assay for Lipid Storage Modulators in Drosophila S3 Cells.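 For cell number change: cells counted by Cell Tracker Red CMTPX staining in the red channel.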 For lipid storage change, negative = inhibition: % is set by controls: 0 for no effect and ±100 for the full control effect. To be noted: BODIPY lipid droplet fluorescence, 18-24 h, cells fed with added oleic acid; cell number change: measured here: cell count max response; series mostly up to 46.1 µM; lipid storage change, negative = inhibition: at the top concentration. A digest of the protocol: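 Drosophila S3 cells got compounds at several concentrations plus oleic acid (400 uM solution). Laser-scanning cytometry with 488 nm excitation read lipid droplets at 500-530 nm and cells at 575-640 nm. Percent activity was relative to 20 uM Triacsin C.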
(In general: Quantitative high-throughput screening tests each substance at several concentrations.)
As for `CC(=O)NCCc1nc2ccccc2n1CCOc1ccccc1`, the “lipid storage change, negative = inhibition” value is 6.98% (inactive) and the cell number change was 18.1%.

For `O=C(NC1(N2CCOCC2)CC1)c1ccc(Cl)cc1`, the “lipid storage change, negative = inhibition” value was 6.65% (inactive) and the cell number change stood at 10.5%. Turning to `Cc1cc(C(=O)NN=C2C3CC4CC(C3)CC2C4)c2ccccc2n1`, the “lipid storage change, negative = inhibition” value is -6.2% (inactive) and the cell number change is -7.65%. Consider `Cc1ccc(S(=O)(=O)NNC(=O)c2csnn2)cc1`, for which the “lipid storage change, negative = inhibition” value was -10.6% (inactive).

As for `CC(C)c1ccc(S(=O)(=O)N2CCN(C(=O)C3CC3C)CC2)cc1` (configuration not stated), the cell number change was 13.5% and the lipid storage change, negative = inhibition is 9.88% [at 0.0737 µM] (inactive). `O=C(COC(=O)c1cc2ccccc2o1)NCc1ccco1`: the Potency is 0.206 µM (active) and the cell number change was -22.2%. With `COCCNCc1ccccc1`, the Potency is 18.4 µM (active) and the cell number change was determined as -17.8%. As for `COc1ccc(C(=O)NCCCc2ccccc2)cc1OC`, the “lipid storage change, negative = inhibition” value was 2.62% (inactive) and the cell number change was -16.4%.

Take `O=[N+]([O-])c1ccc(/C=N/Nc2nc(N3CCCCC3)nc(N3CCCCC3)n2)cc1`: the “lipid storage change, negative = inhibition” value was 11.3% (inactive) and the cell number change was -0.784%. On to `NS(=O)(=O)c1ccc(CNC(=S)NC2CCCCC2)cc1`, for which the “lipid storage change, negative = inhibition” value was -3.85% (inactive) and the cell number change is -8.89%. The matching figures for `CC(C)(C)[C@H]1CCC(=O)N([C@H](CN=[N+]=[N-])Cc2ccccc2)CC1`: 1.61% (inactive) and 22%. On to `COc1ccc(S(=O)(=O)N(C)c2ccc(C(=O)N3CCCC3)cc2)cc1OC`, for which the Potency was 0.326 µM (active) and the cell number change is -7.14%. In the case of `CCOC(=O)/C(C#N)=C/N1CCOCC1`, the “lipid storage change, negative = inhibition” value is -5.47% (inactive) and the cell number change was determined as -2.81%. `COc1ccc(N2CCN(c3nc4ccccn4c(=O)c3C=O)CC2)cc1`: the Potency is 4.61 µM (active) and the cell number change was 25.2%. As to `Cc1ccc2c(CC(=O)OCc3cc(=O)n4c(n3)sc3ccccc34)coc2c1`, the “lipid storage change, negative = inhibition” value is 6.89% (inactive) and the cell number change worked out at -0.183%. In the case of `COc1cccc(NC(=O)COc2ccc3c(c2)CCC3)c1`, the call was inactive. For the molecule `CCOc1ccc(-n2ccnc(SCC(=O)NC3CCCC3)c2=O)cc1`, the “lipid storage change, negative = inhibition” value was 14.1% (inactive).

As for `CC(C)c1onc(C(=O)N2CCCCC2)c1[N+](=O)[O-]`, the Potency is 0.82 µM (active) and the cell number change is -22.7%. As for `O=C(CCCc1ccccc1)N1CCc2ccccc21`, the call was inactive and the cell number change is 4.72%. Consider `O=C(Nc1cccc(-c2csc(Nc3cccc(C(F)(F)F)c3)n2)c1)c1cc([N+](=O)[O-])cc(C(F)(F)F)c1`, for which the molecule was called inactive and the cell number change was -14.2%. Consider `Cc1cc(C)c(S(=O)(=O)N2CCN(C(=O)c3c(C)noc3C)CC2)c(C)c1`, for which the molecule was classed as inactive and the cell number change was -0.389%. Regarding `O=C(O)COc1ccc2oc3c(c2c1)CCCC3`, the call was inactive and the cell number change is 21.3%. For the molecule `Cc1ccc(S(=O)(=O)NN2C(=O)c3ccccc3NC2c2ccccc2)cc1` (configuration not stated), the “lipid storage change, negative = inhibition” value was 0.893% (inactive) and the cell number change is 14.4%. Take `CN(Cc1ccccc1)CC(O)COc1ccc(CNCCOc2cccnc2)cc1` (configuration not stated): the “lipid storage change, negative = inhibition” value is 9.6% (inactive) and the cell number change was 3.58%.

Take `Cc1ccc(NC(=O)NCc2cccn2C)cc1C`: the “lipid storage change, negative = inhibition” value was 6.76% (inactive) and the cell number change is 7.96%.

Consider `Cn1c2c(c(=O)n(C)c1=O)C(NC(=O)c1ccco1)(C(F)(F)F)C(=O)N2` (configuration not stated), for which the “lipid storage change, negative = inhibition” value is 9.46% (inactive) and the cell number change was determined as 6.96%.

Turning to `COC(C(=O)Nc1ccnn1C1CCN(Cc2ccccn2)CC1)c1ccccc1` (configuration not stated), the “lipid storage change, negative = inhibition” value is -3.44% (inactive) and the cell number change is -9.38%.

As to `COc1ccc(C(CCN2CCCC(C)C2)c2c(OC)cc(OC)c3c(C)cc(=O)oc23)cc1` (configuration not stated), the “lipid storage change, negative = inhibition” value was 0.351% (inactive) and the cell number change is 7.77%. Consider `COc1ccc(CCNC(=O)C2CCN(C(=O)c3ccc(Cl)cc3)CC2)cc1`, for which the molecule was classed as inactive and the cell number change was -13.5%. In the case of `CCOc1ccc(NC(=O)CSc2nnc(CNC(=O)c3ccco3)o2)cc1`, the “lipid storage change, negative = inhibition” value is 4.79% (inactive) and the cell number change was 12.8%. The matching figures for `O=C(CSc1nnc([C@@H]2CCCN2)o1)c1ccc(Cl)cc1`: 14.1% (inactive) and 3.48%.

For `O=C1Nc2ccccc2C1(O)Cc1ccncc1` (configuration not stated), the Potency is 13 µM (active) and the cell number change is 1.32%. `CCOCCCNC(=O)c1ccc2c(c1)N=C(CC)c1cc(Br)ccc1S2`: the outcome was inactive and the cell number change is 13.2%.

For `CN(C)c1cccc(C(=O)Nc2nc3ccccc3[nH]2)c1`, the Potency is 14.6 µM (active) and the cell number change was -3.6%. Consider `O=C(COC(=O)c1ccc(S(=O)(=O)NCc2ccco2)cc1)NCC1CCCCC1`, for which the Potency was 25.9 µM (active) and the cell number change was determined as -12.1%. In the case of `O=C(c1ccc(N2CCN(C(=O)c3ccccc3Br)CC2)cc1)c1cccc(F)c1`, the result was inactive and the cell number change came to -10.8%. On to `CCOC(=O)c1sc(=NC(=O)c2ccc(OC)c(OC)c2)n(C)c1C`, for which the “lipid storage change, negative = inhibition” value is 9.28% (inactive) and the cell number change was 0.273%. `Cc1nonc1C(=O)N/N=C/c1cc2c(cc1Br)OCO2`: the “lipid storage change, negative = inhibition” value is -3.58% (inactive) and the cell number change turned out to be 13%. `Cc1ccc(S(=O)(=O)N(CC(=O)N2CCCCC2)c2cccc(C)c2)cc1`: the outcome was inactive and the cell number change is -21.5%.

In the case of `CCOc1ccc(C2C(C(=O)c3cccs3)=C(O)C(=O)N2CCN2CCOCC2)cc1` (configuration not stated), the “lipid storage change, negative = inhibition” value was -0.573% (inactive) and the cell number change came out at 7.61%. In the case of `CCCS(=O)(=O)C/C(N)=N/OC(=O)c1ccccc1Cl`, the outcome was inactive and the cell number change is -2.12%. `COc1ccc(/C=C(/C#N)C(=O)NC2CCCCC2)cc1Br`: the “lipid storage change, negative = inhibition” value is 8.79% (inactive) and the cell number change was -11.6%.

Take `COc1ccccc1C1NC(=O)NC(C)=C1C(C)=O` (configuration not stated): the Potency is 14.6 µM (active) and the cell number change is 6.66%.

Consider `CSc1nnc(-c2ccncc2)n1CCCN1CCCC1=O`, for which the Potency is 0.731 µM (active) and the cell number change was -16.4%. Consider `CCOc1ccccc1CN1CCNC(=O)C1CC(=O)NCCN1CCOC1=O` (configuration not stated), for which the Potency was 2.31 µM (active) and the cell number change is 19.4%.
